Records with an inconclusive call do not appear. Activity calls are given as the source filed them. Calls follow the shape of the dose curve; as a rule, active = well fitted inhibition curve with a large enough effect; inconclusive = small, poorly fitted or top-dose-only effect; inactive = no such curve, though single readings can be large or run the other way.
experiment: Primary qHTS for small molecule stabilizers of the endoplasmic reticulum resident proteome: Secreted ER Calcium Modulated Protein (SERCaMP) assay (AID 1508630); conditions: SH-SY5Y GLuc-SERCaMP (Gaussia luciferase released on ER calcium loss) secretion, thapsigargin, luminescence; series mostly up to 38.4 µM
Outline: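 GLuc-SERCaMP-expressing SH-SY5Y cells, pretreated 16 h with compound, are challenged with thapsigargin to empty ER calcium stores; after 4 h, coelenterazine is added directly to the medium and luminescence is imaged.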
% is scaled to controls: 0 for no effect and ±100 for the full control effect.

Compound | outcome | activity change, negative = inhibition
C[C@]12C=CC(=O)N[C@@H]1CC[C@H]1[C@H]3CC[C@@H](C(=O)Nc4cc(C(F)(F)F)ccc4C(F)(F)F)[C@@]3(C)CC[C@@H]12 | inactive | –
CC(C)(O)Cn1c(NC(=O)c2ccc(-c3cn[nH]c3)s2)nc2cc(CN3CCOCC3)ccc21 | inactive | –
COc1cc(CCc2cc(NC(=O)c3ccc(N4C[C@@H](C)N[C@@H](C)C4)cc3)n[nH]2)cc(OC)c1 | inactive | –
COC(=O)[C@@H]1[C@H]2C[C@@H]3c4[nH]c5ccccc5c4CCN3C[C@@H]2CC[C@@H]1O | inactive | –
CCCCCCCCc1ccc(CCC(N)(CO)CO)cc1 | inactive | –
Cn1cc(-c2cnn3c(N)c(Br)c([C@H]4CCCNC4)nc23)cn1 | inactive | –
N#CNC(=NCCCCCCOc1ccc(Cl)cc1)Nc1ccncc1 | inactive | –
Cc1onc(-c2ccccc2)c1C(=O)N[C@@H]1C(=O)N2[C@@H](C(=O)O)C(C)(C)S[C@@H]12 | inactive | –
COC1=C2C[C@@H](C)C[C@H](OC)[C@@H](O)[C@@H](C)C=C(C)[C@H](OC(N)=O)[C@@H](OC)C=CC=C(C)C(=O)NC(=CC1=O)C2=O | inactive | –
C[C@@H](Cc1cc2c(c(C(N)=O)c1)N(CCCO)CC2)NCCOc1ccccc1OCC(F)(F)F | inactive | –
CC(C)(C)[C@H](NC(=O)c1ccc(N)c(Cl)c1)C(=O)N1CCC[C@@H]1C(=O)N[C@H](C#N)CC(=O)O | – | 176% [at 3.88 µM] (inactive)
Nc1ccc(C(=O)Nc2cccc(-c3nc(N4CCOCC4)c4oc5ncccc5c4n3)c2)cn1 | inactive | –
CC(C)N1[N]C(=C2C=c3cc(O)ccc3=N2)c2c(N)ncnc21 | inactive | –
